In the supplement of paper PMC10121225:
Counter-ions that a name gives are not always drawn.

System: hN + hpA co-culture (H1 iNGN2 human neurons + human primary astrocytes)
Experiment: presynaptic density (SYNAPSIN1 puncta per MAP2 neurite area), Z-score vs DMSO controls; higher = more presynaptic puncta (synapse-promoting)
Settings: 3 µM; 72 h
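Further: immunostained co-cultures imaged by high-content microscopy, Z-score per plate against mean and SD of 0.1% DMSO wells, compounds added on differentiation day 18, analysed day 21.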

SMILES | presynaptic density (Z-score)
COc1ccc2cc(-c3nc(-c4ccc([S+](C)[O-])cc4)[nH]c3-c3ccncc3)ccc2c1 (stereo unspecified) [Tie2 kinase inhibitor] | -0.787
Nc1nc(OCc2cc(Br)cs2)c2[nH]cnc2n1 [Lomeguatrib] | -0.621
COc1ccc(C2CNC(=O)C2)cc1OC1CCCC1 (stereo unspecified) [Rolipram] | -0.353
NCc1c[nH]c(=S)n1C1CCc2c(F)cc(F)cc2C1 [(R)-Nepicastat HCl] | 0.738
Cc1[nH]c2ccccc2c1CCNCc1ccc(/C=C/C(=O)NO)cc1 [Panobinostat (LBH589)] | 4.81
CC12CC3CC(C)(C1)CC(N)(C3)C2 | -1.67
CC(C)(C)c1cc(/C=C(\C#N)C(N)=S)cc(C(C)(C)C)c1O [Tyrphostin AG 879] | -0.121
Cc1[nH]c(/C=C2\C(=O)Nc3ccc(S(=O)(=O)Cc4c(Cl)cccc4Cl)cc32)c(C)c1C(=O)N1CCC[C@@H]1CN1CCCC1 | -4.53
Oc1ccc2ccccc2c1SSc1c(O)ccc2ccccc12 [1-1-Dithiodi-2-naphthtol] | -0.787
CC(C)c1noc(N2CCC(COc3ccc(-c4ccc(S(C)(=O)=O)cc4)nc3)CC2)n1 | 0.0886
CS(=O)(=O)c1cccc(CNc2nc(Nc3ccc4c(c3)CCC(=O)N4)ncc2C(F)(F)F)c1 | 1.04
COc1cc(N2CCC(N(C)C)CC2)ccc1Nc1ncc(Cl)c(Nc2ccccc2P(C)(C)=O)n1 | 0.449
CC(NC(=O)c1ccccc1N=Cc1c(O)ccc2ccccc12)c1ccccc1 (stereo unspecified) | 0.165
CCOC(=O)C1=C(COCCN)NC(C)=C(C(=O)OC)C1c1ccccc1Cl (stereo unspecified) | -1.97
CCn1c(N)c(C(=O)NC)c(=O)c2ccc(C#CC(C)(O)COC)nc21 (stereo unspecified) | 0.325
O=C(N/N=C/c1ccc(O)c(O)c1)c1cc2ccccc2cc1O | -0.146
CC(C(O)c1ccc(O)cc1)N1CCC(Cc2ccccc2)CC1 (stereo unspecified) [Ifenprodil Tartrate_Selleck] | -0.233
CC(CCc1ccccc1)NCC(O)c1ccc(O)c(C(N)=O)c1 (stereo unspecified) [Labetalol HCl] | -0.733
O=C(Cc1ccc(-c2ccc(OCCN3CCOCC3)cc2)cn1)NCc1ccccc1 | -5.26
Cc1cccc(CC(=O)N2CCc3c2ccc(-c2cn(C)c4ncnc(N)c24)c3F)n1 | -0.752
CCN[C@H]1CN(CCCOC)S(=O)(=O)c2sc(S(N)(=O)=O)cc21 [Brinzolamide] | -0.474
CC(C=CC(=O)NO)=CC(C)C(=O)c1ccc(N(C)C)cc1 (stereo unspecified) [Trichostatin A (TSA)] | 11.2
CCO[C@@H]1OC(=O)C[C@@H]1NC(=O)[C@@H]1CCCN1C(=O)[C@@H](NC(=O)c1ccc(N)c(Cl)c1)C(C)(C)C | -1.02
OC[C@H]1O[C@@H](c2ccc(Cl)c(Cc3ccc(O[C@H]4CCOC4)cc3)c2)[C@H](O)[C@@H](O)[C@@H]1O | -0.331
O=S(=O)(NCCNCC=Cc1ccc(Br)cc1)c1cccc2cnccc12 | -0.0684
O=C1c2ccccc2-c2n[nH]c3cccc1c23 [Anthra[1-9-cd]pyrazol-6(2H)-one] | 0.183
